Compounds without any hit were thinned out: in the full panel of roughly 83,000, 20% have a hit.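 Method: cells in 96-well plates; compound added at one concentration; 48 h incubation; percent growth measured; values under 10 scored active.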 Values without a mark were called inactive. The source made the active and inactive calls.

The subject of the experiment is HL-60(TB) leukemia. The experiment in a line: NCI-60 one-dose screen, 48 h (100 = growth as untreated, 0 = no growth, -100 = all killed). The settings on record: 10 µM unless noted.
With `O=S(=O)(O)c1cc(O)c2c(N=Nc3ccc(Nc4ccccc4)c4c(S(=O)(=O)O)cccc34)cc(S(=O)(=O)O)cc2c1`, the growth is 82.7%.

Take `Cc1ccc(S(=O)(=O)c2nc(-c3ccccc3)oc2Sc2nc3ccccc3s2)cc1`: the growth was 71.9%.

Regarding `CC1Cc2ccccc2N1NC(=O)c1ccc(Cl)c(S(N)(=O)=O)c1` (stereo not given), the growth was 92.3%.

As for `CCOC(=O)CCCCCCCCC(=O)OCC`, the growth was 97.4%.

On to `CC(C)(CCN=C(N)Nc1ccccn1)c1ccc(C(F)(F)F)cc1`, for which the growth was -52.7% (active).

Take `O=C(CN1CCN(c2cc3c(cc2F)c(=O)c(C(=O)O)cn3C2CC2)CC1)Nc1nc(-c2ccc(Cl)cc2)cs1`: the growth was 19.6%.

On to `CC(CN1CCN(CC(C)Nc2ccnc3cc(Cl)ccc23)CC1)Nc1ccnc2cc(Cl)ccc12` (stereo not given), for which the growth was 19.8%.

In the case of `CCC(C)NCc1ccccc1` (stereo not given), the growth was 94.6%.

For `CCc1c(C)[nH]c(=O)c(C(N)=O)c1C#N`, the growth was 102%.

On to `COc1ccc(-c2c(-c3ccccc3)noc2N)cc1OC`, for which the growth is 95.2%.

As for `NNC(=O)CCCCl`, the growth is 102%.

As for `CCCC1OC(c2ccco2)OCC1CC` (stereo not given), the growth was 102%.

For `Clc1cc(Cl)cc(Nc2ccc3cc(OCCCN4CCOCC4)ccc3n2)c1`, the growth was 26.7%.

`N[C@@H]1CCC[C@H]1NCCCCN1C(=O)c2cccc3cc([N+](=O)[O-])cc(c23)C1=O`: the growth was 30.5%.

Regarding `CC(C)CCC[C@@H](C)[C@H]1CC[C@H]2[C@@H]3CC[C@H]4C/C(=N/O)CC[C@]4(C)[C@H]3CC[C@]12C`, the growth is 104%.

Turning to `C=C1C(=O)O[C@H]2[C@H]1CC/C(C(=O)NCCCCCCCCNC(=O)/C1=C/CC[C@@]3(C)O[C@H]3[C@H]3OC(=O)C(=C)[C@@H]3CC1)=C\CC[C@@]1(C)O[C@@H]21`, the growth is 6.59% (active).

For the molecule `O=C1Nc2c(ccc(Cl)c2Cl)/C1=C/c1ccc(O)cc1`, the growth is 76.9%.

In the case of `CCOC(=O)c1c(C)c2c(n1C)CSc1cc(S(=O)(=O)c3ccccc3)c(=O)[nH]c1-2`, the growth was 25% [100 µM].

`O=C(Nc1ccc(-n2ccc3c(NC(=O)c4ccccc4)nccc32)cc1)Nc1ccc(Cl)c(Cl)c1`: the growth is -16.4% (active).

As for `Cc1ccc(C[P+](c2ccccc2)(c2ccccc2)c2ccccc2)cc1`, the growth is -63.4% (active).

Consider `O=C1C=CC(n2cc(F)c(=O)[nH]c2=O)O1` (stereo not given), for which the growth was 45.3%.

As for `C/C(=N\NC(=O)c1ccncc1)c1ccc(N)cc1`, the growth was 90.2%.

`CC1=NN(c2nc(-c3ccc(Cl)cc3)c(C#N)c(N3CCOCC3)n2)C(=O)C1`: the growth was 81.8%.

Regarding `Cc1[nH]c(C(=O)Nc2ccc(C(N)=O)cc2NC(C)C)c(Cl)c1Cl`, the growth was 99.7%.

In the case of `Cc1cc(C)cc(Nc2nccc(-c3c(-c4ccc(F)cc4)ncn3C3CCNCC3)n2)c1`, the growth was -58.9% (active).

On to `CC1(C)N=c2cc3c(cc2N1c1ccc(Cl)cc1)=Nc1ccccc1N3c1ccc(Cl)cc1`, for which the growth is -40.4% (active).

As to `N#Cc1cccc(OCc2nc(N)nc(N)c2-c2ccc(Cl)c(Cl)c2)c1`, the growth was 29.8%.

In the case of `CC(=O)CCS(=O)c1ccccc1` (stereo not given), the growth is 97.4%.

Consider `COc1cc2c3c(c(=O)oc2cc1OS(=O)(=O)c1ccc(C(F)(F)F)cc1)CCCCC3`, for which the growth was 107%.

Consider `CCOCC(=O)C(C#N)c1ccc(Cl)c(Cl)c1` (stereo not given), for which the growth is 102%.

Take `COc1ccc(C2OCC(C)(C)CO2)cc1OC`: the growth is 100%.

`CN(C)CCCN(c1nc(C(Cl)(Cl)Cl)ns1)c1nc(C(Cl)(Cl)Cl)ns1`: the growth was 24.4%.

As for `Cc1nc2sc(C(=O)Nc3ccc(Br)cc3)c(N)c2cc1C(O)c1ccccc1` (stereo not given), the growth was 22.4%.

Turning to `CC(=O)c1nc2ccccc2n1CCN1CCN(C)CC1`, the growth is 8.01% (active).

As to `Clc1ccc2c(NCCCCNc3nc(N4CCCCC4)nc4ccccc34)ccnc2c1`, the growth was -69% (active).

Regarding `CCCCCCCCCCOC(c1ccccc1)c1ccccc1`, the growth was 81.4%.

On to `Cc1ccc(S(=O)(=O)n2cc(-c3csc(-c4cn(C)c5ncccc45)n3)c3ccccc32)cc1`, for which the growth is 61.9%.

Turning to `CC1(C)S[C@@H]2[C@H](NC(=O)[C@H](C(=O)O)c3cccs3)C(=O)N2[C@H]1C(=O)O`, the growth was 106%.

`CCN(CC)CCN1C(=O)c2c(c(C)c3c(oc4cc(OC)ccc43)c2C)C1=O`: the growth is 85.8%.

Consider `O=C1CCC(C(=O)NN(c2ccccc2)c2ccccc2)N1` (stereo not given), for which the growth is -18.8% (active).

The values are drawn from PubChem BioAssay (NCI).
